Sampled rows, rich in hits. Any-hit rate of the full collection: about 2.4%.
Pol iota inh: DNA polymerase iota (human) inhibition. Q9UNA4. Pol iota fluorescent replication assay, 10 min. Potency, µM (titrated, usually from 115 µM), usual class: inhibitors. actives 1% (n = 390,000). AID 588590
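Pol iota at 10 nM preincubated 15 min with compounds at room temperature; reaction started with fluorescent substrate, 50 nM final. Fluorescence read kinetically at 0 and 10 min; buffer-only wells as negative control.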
Pol kappa inh-1: inhibitors of human DNA polymerase kappa; AID 588579; actives 0.53% (n = 400,000); Potency, µM (doses to about 107 µM), most hits filed as inhibitors; Q9UBT6; purified Pol kappa, fluorescent DNA synthesis assay, 10 min
Target sequence (Q9UBT6 whole entry, looked up): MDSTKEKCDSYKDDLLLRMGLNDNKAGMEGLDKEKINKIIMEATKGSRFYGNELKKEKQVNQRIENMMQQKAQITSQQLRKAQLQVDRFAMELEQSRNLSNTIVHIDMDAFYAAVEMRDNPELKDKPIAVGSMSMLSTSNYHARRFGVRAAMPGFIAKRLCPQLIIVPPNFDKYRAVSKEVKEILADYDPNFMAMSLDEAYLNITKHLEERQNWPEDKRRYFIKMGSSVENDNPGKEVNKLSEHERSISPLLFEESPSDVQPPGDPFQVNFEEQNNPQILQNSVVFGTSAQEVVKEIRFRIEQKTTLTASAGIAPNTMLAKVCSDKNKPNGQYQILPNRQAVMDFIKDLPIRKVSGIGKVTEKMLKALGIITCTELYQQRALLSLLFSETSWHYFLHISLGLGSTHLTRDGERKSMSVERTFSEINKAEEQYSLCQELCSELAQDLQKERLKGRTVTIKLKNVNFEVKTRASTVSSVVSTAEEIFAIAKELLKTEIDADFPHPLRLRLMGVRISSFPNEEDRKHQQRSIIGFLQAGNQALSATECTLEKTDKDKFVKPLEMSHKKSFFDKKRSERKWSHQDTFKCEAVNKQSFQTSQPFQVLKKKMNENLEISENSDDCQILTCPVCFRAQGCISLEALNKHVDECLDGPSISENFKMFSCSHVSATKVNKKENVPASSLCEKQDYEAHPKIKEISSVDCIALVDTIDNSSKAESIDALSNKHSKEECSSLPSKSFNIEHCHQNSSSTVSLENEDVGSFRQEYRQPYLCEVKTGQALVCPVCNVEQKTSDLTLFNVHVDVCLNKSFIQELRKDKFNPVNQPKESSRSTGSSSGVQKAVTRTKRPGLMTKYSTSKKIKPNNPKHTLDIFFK
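50 nM final substrate added after 15 min RT preincubation of 10 nM Pol kappa with compound; fluorescence read at 0 and 10 min.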
Pol eta inh-1: blocks human DNA polymerase eta activity; Q9Y253; recombinant Pol eta, fluorescent DNA replication assay; Potency, µM (highest dose often 114 µM), actives largely listed as inhibitors; actives 1.2% (n = 390,000); AID 588591
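Fluorescent replication assay: 50 nM final substrate added after a 15 min room-temperature compound preincubation with 10 nM enzyme. Signal taken at 0 min and again at 10 min.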
FEN1 inh: human FEN1 inhibition; P39748; Recombinant FEN1 flap cleavage, fluorescence, 15 min; Potency, µM (top dose mostly 114 µM), actives largely listed as inhibitors; actives 0.35% (n = 390,000); also: nearly all actives have a fitted effect of over 65% in size
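FEN1 at 10 nM, compound pretreatment for 15 min (room temperature), 50 nM final substrate to initiate; endpoint reads at 0 and 15 min; DMSO-only plates used as vehicle background.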
POLB inh: DNA polymerase beta (human) inhibition; P06746; Pol beta primer extension/strand displacement, fluorescence kinetic; Potency, µM (series often up to 114 µM), hits mostly inhibitors; actives 1.3% (n = 340,000); AID 485314
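Kinetic readout of DNA synthesis with strand displacement by Pol beta. Compound and 10 nM enzyme sit 15 min at room temperature; 50 nM substrate starts the reaction, read immediately and at 10 min.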
WRN helicase inh: inhibitors of human WRN helicase. Q14191. WRN helicase unwinding, fluorescent forked duplex, kinetic. Potency, µM (top dose mostly 114 µM), hits mostly inhibitors. actives 0.46% (n = 360,000); also: nearly all actives have a fitted effect of over 55% in size
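Kinetic fluorescence helicase assay: unwinding of a quenched forked DNA duplex (100 nM final) with 2 mM ATP final raises red fluorescence (525/598 nm). Compounds sat 15 min at room temperature with 20 nM WRN beforehand.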
GALK inh confirm: confirmation of human galactokinase (GALK) inhibitors | actives 70% (n = 150) | shares compounds with Pol eta inh-1 | Potency, µM (highest dose often 115 µM), hits mostly inhibitors | purified GALK, Kinase-Glo ATP depletion luminescence
GALK redox cs: generates H2O2 by redox cycling, flagging GALK artifacts; Phenol red-HRP H2O2 redox cycling, absorbance 600 nm; Potency, µM (series often up to 115 µM), most hits filed as inhibitors; actives 40% (n = 150); shares compounds with Pol eta inh-1; AID 2035
HEK293 tox: HEK-293 cytotoxicity, GALK inhibitor secondary; shares compounds with Pol eta inh-1; HEK-293 viability, ATP luminescence (CellTiter-Glo), 24/48 h; Potency, µM (series often up to 46.1 µM), most hits filed as inhibitors; actives 10% (n = 170)
Pol kappa inh-2: confirmation of human DNA polymerase kappa inhibitors | Potency, µM, hits mostly inhibitors | purified Pol-kappa, fluorescent strand-displacement substrate | shares compounds with Pol eta inh-1 | actives 76% (n = 920)
Pol eta inh-2: Pol eta (human) inhibition, cherry-pick confirmation. shares compounds with Pol eta inh-1. Pol eta primer extension, TAMRA/BHQ fluorescence, 10 min. Potency, µM, usual class: inhibitors. actives 64% (n = 2,600). AID 720502
Large screens that a line does not name were inactive (follow-up assays come after a bar, where shown). Calls follow the shape of the dose curve; as a rule, active = well fitted curve in the direction sought with a large enough effect; inconclusive = small, poorly fitted or top-dose-only effect, or another doubt; inactive = no such curve, though single readings can be large; an effect the other way counts as inactive or inconclusive.

Cc1ccc(OCCn2cccc2/C=C2/C(=O)NC(=O)N(Cc3ccco3)C2=O)cc1	Pol iota inh 8.91µM, Pol kappa inh-1 28.2µM, Pol eta inh-1 20µM, FEN1 inh inconclusive, WRN helicase inh inconclusive | Pol eta inh-2 67.5
CCC1(O)C(=O)OCc2c1cc1n(c2=O)Cc2cc3cc(O)ccc3nc2-1 (stereo not given)	Pol iota inh 22µM, Pol kappa inh-1 inconclusive, Pol eta inh-1 18µM, FEN1 inh inconclusive (no result: POLB inh) | Pol eta inh-2 76
CCCN1CCC[C@@H]2Cc3cn[nH]c3C[C@H]21	none (no result: Pol iota inh, Pol eta inh-1, FEN1 inh, POLB inh, WRN helicase inh)
ClC1=C(Cl)C2(Cl)C3C4CC(C5OC45)C3C1(Cl)C2(Cl)Cl (stereo not given)	none (no result: Pol iota inh, Pol eta inh-1, FEN1 inh, POLB inh, WRN helicase inh)
C[C@]12CCC3C(CC[C@H]4C[C@H](O)CC[C@]34C)[C@@H]1CC[C@@H]2C(=O)CO (stereo not given in full)	none (no result: Pol iota inh, Pol eta inh-1, FEN1 inh, POLB inh, WRN helicase inh)
COc1ccccc1-c1nc2c(c(SCc3cccc(Cl)c3)n1)Cc1c(CO)cnc(C)c1O2	none (no result: WRN helicase inh)
Cc1ccc(N2C(=O)NC(=O)/C(=C\C=C\c3ccco3)C2=O)cc1C	Pol iota inh 10µM, Pol kappa inh-1 25.1µM, Pol eta inh-1 22.4µM, FEN1 inh inconclusive, POLB inh 39.8µM, WRN helicase inh 15.8µM | Pol eta inh-2 60.1
O=C1NC(=O)N(c2ccccc2F)C(=O)/C1=C/c1ccc(Sc2nc3ccccc3[nH]2)o1	Pol iota inh inconclusive, Pol kappa inh-1 22µM, Pol eta inh-1 20µM, FEN1 inh inconclusive, POLB inh 22µM, WRN helicase inh 22µM | Pol kappa inh-2 27 | Pol eta inh-2 30
O=C1NC(=O)N(Cc2ccccc2)C(=O)/C1=C/C=C/c1ccco1	Pol iota inh 14µM, Pol eta inh-1 35µM, FEN1 inh inconclusive, POLB inh inconclusive, WRN helicase inh 50µM | Pol eta inh-2 inconclusive
CC1(C)[C@H](C(=O)O[C@H](C#N)c2cccc(Oc3ccccc3)c2)[C@@H]1C=C(Br)Br	none (no result: Pol iota inh, Pol eta inh-1, FEN1 inh, POLB inh, WRN helicase inh)
CCOC(=O)c1cc(-c2ccccc2)n(CCCC(=O)Nc2ccc(C)c(C)c2)c1C	Pol iota inh inconclusive, FEN1 inh inconclusive, POLB inh inconclusive (no result: WRN helicase inh)
O=C1NC(=O)N(c2ccccc2)C(=O)/C1=C/C=C/c1ccco1	Pol iota inh inconclusive, Pol kappa inh-1 39.8µM, Pol eta inh-1 12.6µM, FEN1 inh inconclusive, POLB inh inconclusive, WRN helicase inh inconclusive | Pol eta inh-2 37.9
COc1ccccc1CNC(=O)CCNS(=O)(=O)c1ccc2c(c1)oc(=O)n2C	none
CCOC(=O)CC(SP(=S)(OC)OC)C(=O)OCC (stereo not given)	none (no result: Pol iota inh, Pol eta inh-1, FEN1 inh, POLB inh, WRN helicase inh)
CCOc1ccc(N2C(=O)/C(=C/c3ccc(C)o3)C(=O)NC2=S)cc1	Pol iota inh 8.91µM, Pol kappa inh-1 28.2µM, Pol eta inh-1 3.98µM, FEN1 inh 22.4µM, POLB inh 28.2µM, WRN helicase inh 44.7µM | Pol eta inh-2 30.1
Cc1cc(/C=C2\C(=O)NC(=O)N(Cc3ccco3)C2=O)c(C)n1-c1ccc(O)cc1	Pol iota inh inconclusive, Pol kappa inh-1 39.8µM, Pol eta inh-1 20µM, FEN1 inh inconclusive, POLB inh 11.2µM, WRN helicase inh inconclusive | Pol eta inh-2 inconclusive
CCOc1cc(OP(=S)(OC)OC)nc(CC)n1	none (no result: Pol iota inh, Pol eta inh-1, FEN1 inh, POLB inh, WRN helicase inh)
CN(C)C(=O)Oc1ccc(Cl)c2ccccc12	none
O=C(c1cccc2ccccc12)C1CCCN(Cc2ccon2)C1 (stereo not given)	none
Cc1cccc(OCCn2cccc2/C=C2/C(=O)NC(=O)N(Cc3ccco3)C2=O)c1	Pol iota inh 8.9µM, Pol kappa inh-1 28µM, Pol eta inh-1 22µM, POLB inh 32µM, WRN helicase inh inconclusive | Pol eta inh-2 76
O=C1NC(=O)N(c2ccccc2)C(=O)/C1=C/c1ccc2c(c1)Cc1ccccc1-2	none (no result: Pol iota inh, Pol kappa inh-1, Pol eta inh-1, FEN1 inh, WRN helicase inh)
CN1C(=O)/C(=C\c2ccc(N3CCCCC3)o2)C(=O)NC1=S	Pol iota inh inconclusive
Cc1ccc(NS(=O)(=O)c2ccc(Cl)c(N=Nc3c(O)[nH]c(=O)[nH]c3=O)c2)cc1Cl	Pol iota inh inconclusive, Pol eta inh-1 22µM, FEN1 inh 45µM (no result: POLB inh) | Pol kappa inh-2 60
CCOc1ccc(N2C(=O)NC(=O)/C(=C\c3ccc(N4CCCCC4)o3)C2=O)cc1	none
Cn1cccc1/C=C1\C(=O)NC(=O)N(CCC2=CCCCC2)C1=O	Pol iota inh inconclusive
CCn1nc(-c2cccs2)nc2c(=O)n(C)c(=O)nc1-2	Pol eta inh-1 0.79µM | GALK inh confirm 0.21µM | GALK redox cs 0.27µM | HEK293 tox inconclusive
CC(C)(C)NCC(O)c1cc(Cl)c(N)c(C(F)(F)F)c1 (stereo not given)	none (no result: Pol iota inh, Pol eta inh-1, FEN1 inh, POLB inh, WRN helicase inh)
CCCN1CCCC2Cc3nc(N)ncc3CC21 (stereo not given)	none (no result: Pol iota inh, Pol eta inh-1, FEN1 inh, POLB inh, WRN helicase inh)
O=C1NC(=O)N(Cc2ccco2)C(=O)/C1=C\c1cccn1CCOc1ccc(Cl)cc1	Pol iota inh 13µM, Pol kappa inh-1 28µM, Pol eta inh-1 14µM, POLB inh 28µM, WRN helicase inh 50µM | Pol eta inh-2 inconclusive
O=C1NC(=S)N(Cc2ccco2)C(=O)/C1=C\c1cccs1	POLB inh 1.1µM (no result: Pol iota inh, Pol kappa inh-1, Pol eta inh-1, FEN1 inh, WRN helicase inh) | GALK inh confirm inconclusive | GALK redox cs inactive | HEK293 tox inactive
CC(C)CCNC(=O)CNC(=O)[C@@H](C)NC(=O)[C@@H](N)Cc1ccc(O)cc1	none (no result: Pol iota inh, Pol eta inh-1, FEN1 inh, POLB inh, WRN helicase inh)
O=C1NC(=O)N(c2ccccc2)C(=O)/C1=C/c1ccoc1	Pol iota inh 40µM, Pol kappa inh-1 inconclusive, Pol eta inh-1 28µM, FEN1 inh inconclusive, POLB inh inconclusive, WRN helicase inh inconclusive | Pol eta inh-2 76
Cc1ccc(S(=O)(=O)Cc2ccc(C(=O)N3CCC4(CC3)OCCO4)o2)cc1	Pol iota inh inconclusive, Pol kappa inh-1 inconclusive, Pol eta inh-1 12.6µM, POLB inh 10µM, WRN helicase inh inconclusive | Pol eta inh-2 inconclusive
